Usually inhibition stands for the change of the read-out against control, counted positive when it falls.

Structures are written as SMILES. Unmarked numbers belong to inactive results. No rule for the calls is given here.

The experiment concerns Botulinum neurotoxin type F light chain protease (Clostridium botulinum). The experiment is described as follows: Botulinum neurotoxin type F light chain protease inhibition, multiplex microsphere flow cytometry, validation set (AID 588459). Conditions: multiplex microsphere protease substrate cleavage assay, at 10 µM, active compounds read high. In general terms: Flow cytometry measures light scatter and fluorescence of single cells or particles in a stream.
For the compound `O=C(Cc1c[nH]c2ccccc12)OCCOC(=O)Cc1c[nH]c2ccccc12`, the inhibition is 0.9%.

For the compound `CC(=O)OCC(OC(C)=O)C(OC(C)=O)C(OC(C)=O)C(=O)Nc1cccc(C)c1` (stereo not given), the inhibition was 3.7%.

Take `CCc1cc(=O)oc2cc(C)c(CN3CCCC(C)C3)c(O)c12` (stereo not given): the inhibition is 3.9%. `O=C(COc1ccc2c(-c3ccccc3)cc(=O)oc2c1)NCc1cccs1`: the inhibition is -0.2%.

`CCC(=O)Nc1ccc(C(=O)N2CCN(C(=O)c3ccco3)CC2)cc1`: the inhibition was -2.6%. For the compound `O=c1cc(-c2ccc3c(c2)OCCO3)oc2ccc(Cl)cc12`, the inhibition was 0.8%.

On to `CC(=O)N1c2ccccc2C(C)=CC1(C)C`, for which the inhibition is 2.3%. As to `C[N+](C)(C)CCOP(=O)(O)OP(=O)([O-])OC[C@H]1O[C@@H](n2ccc(N)nc2=O)[C@H](O)[C@@H]1O`, the inhibition was 6%. With `CC1(C)CC(=O)c2cnc(NC(=O)C3CCCC3)nc2C1`, the inhibition was 1.2%. For `CC[N+](C)(C)Cc1ccccc1Br` the value was 2.1%; for `CC1(C(=O)O)CCC(C(=O)NC2CCCCCC2)C1(C)C` (stereo not given), -6.8%; for `COc1cccc(OC)c1C(=O)Nc1nc2ccc([N+](=O)[O-])cc2s1`, 7.7%. The figure for `CC12CCCCN1CCCc1c2[nH]c2ccccc12` (stereo not given) is -1.1%. On to `Cc1c(OCC(F)(F)F)ccnc1CS(=O)c1nc2ccccc2[nH]1` (stereo not given), for which the inhibition was -1%.

Take `C#CCN(C)CCCOc1ccc(Cl)cc1Cl`: the inhibition was 1.1%.

As for `COc1ccc(-c2nc(NC(C)=O)sc2-c2ccc(OC)cc2)cc1`, the inhibition is 3%. Take `Cc1cc(OC(=O)CNC(=O)OC(C)(C)C)c2c(C)cc(=O)oc2c1`: the inhibition is -0.2%. In the case of `COC(=O)CCC(=O)CN`, the inhibition is 0.5%.

In the case of `CC(C)c1ccc(/C=C/C(=O)O)cc1`, the inhibition is 1.6%. For `C[C@@H]1C[C@H]2[C@@H]3CCC4=CC(=O)C=C[C@]4(C)[C@@]3(F)[C@@H](O)C[C@]2(C)[C@H]1C(=O)CO` the value was 0.3%; for `Cc1ccc2[nH]c3c(c2c1)CCNC3=O`, -0.6%; for `COc1ccccc1C(O)c1nccn1C` (stereo not given), 1.9%. Regarding `NC(=O)[C@@H]1[C@@H]2C(=O)N(c3ccc(F)cc3)C(=O)[C@@H]2[C@H]2C=Cc3ccccc3N21`, the inhibition was 0.9%. Turning to `COc1ccccc1C(=O)Nc1cc2cc(Br)ccc2oc1=O`, the inhibition was 3.8%. As to `CCOc1ccc(CC2CCC(=O)NC2=O)cc1` (stereo not given), the inhibition is -3%. Take `CC(=O)N(CCC1(c2ccc(C)cc2)CCOC(C(C)C)C1)Cc1ccco1` (stereo not given): the inhibition is -5.3%. The figure for `COc1ccc2[nH]cc(C(=O)CCl)c2c1` is -3.7%; for `CCOC(=O)C(NC(C)=O)C(O)c1ccc([N+](=O)[O-])cc1` (stereo not given) it is 7.5%. For `CC(C)(C)n1c(=O)[nH]c2c(c1=O)CCC2` the value was 1.8%; for `OC(C#CCN1CCCC1)(c1ccccc1)c1cccnc1` (stereo not given), -1%. The figure for `O=C(O)C1[C@H]2C(=O)N(C3CCCC3)C[C@]23C=C[C@H]1O3` (stereo not given in full) is 6.7%; for `CC1(C)CC(=O)c2cn3c(nc2C1)nc1ccccc13` it is 1%. Take `Cc1ccccc1OCC(O)CN1CCN(C)CC1` (stereo not given): the inhibition is 1%. Turning to `COc1ccc(CCN(C)CCCC(C#N)(c2cc(OC)c(OC)c(OC)c2)C(C)C)cc1OC` (stereo not given), the inhibition was 5.3%. As to `CCC(C)NCCOCCOc1ccc(Cl)cc1Br` (stereo not given), the inhibition was 0.5%. Regarding `CC(=O)c1ccc(CCCCCCCCCC(=O)O)s1`, the inhibition was 1.9%. As for `COc1ccc(C2C3=C(OC(C)=O)c4ccccc4C3=Nc3c2c(=O)n(C)c(=O)n3C)cc1` (stereo not given), the inhibition was 4%. Take `O=C1CC[C@@H](CN(Cc2ccccc2)Cc2cn[nH]c2-c2cc3ccccc3o2)N1`: the inhibition is 3.7%. On to `COC(=O)CSc1nc2ccc(N)cc2s1`, for which the inhibition is 2.6%. The figure for `CCOC(=O)C(=O)Nc1ccc(Oc2ccccc2)cc1` is 1.4%.

Source of the values: PubChem BioAssay.
